Source: PubChem BioAssay (NCATS)
Unmarked numbers belong to inactive results. Records with an inconclusive call do not appear. Entries that show only a call come without a potency. The source made the active and inactive calls. Calls come from the whole dose curve; as a rule, active = well fitted curve in the direction sought with a large enough effect; inconclusive = small, poorly fitted or top-dose-only effect, or another doubt; inactive = no such curve, though single readings can be large; an effect the other way counts as inactive or inconclusive.

Columns and labels:
[1] = target: Glutathione peroxidase 1 (Homo sapiens) (UniProt P07203); assay: Primary qHTS Assay for Inhibitors of Recombinant Selenoprotein Glutathione Peroxidase 1 (GPX1) (AID 1845191); note: nearly all actives have a fitted effect of over 65% in size; note: potency is the fitted concentration of half-maximal effect
In short: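 GR-coupled readout: NADPH consumption tracked by fluorescence, ex 340/em 450 nm, at t=0 and after 15 min at RT. Final mix 10 nM GPX1, 1 mM GSH, 0.5 mM CHP, 0.5 mM NADPH, 100 nM GR, 0.01% BSA, following 30 min enzyme–compound preincubation.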

[2] = target: Phospholipid hydroperoxide glutathione peroxidase GPX4 (Homo sapiens) (UniProt P36969); assay: Primary qHTS Assay for Inhibitors of Recombinant Selenoprotein Glutathione Peroxidase 4 (GPX4) (AID 1845192); note: nearly all actives have a fitted effect of over 65% in size; note: potency is the fitted concentration of half-maximal effect
In short: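 Steps: GPX4 plus compound, 30 min RT; add GR/GSH/NADPH master mix; start with cumene hydroperoxide; read 340/450 nm fluorescence at 0 and 15 min. Finals were 200 nM GPX4, 1 mM GSH, 0.5 mM CHP, 0.5 mM NADPH, 100 nM GR.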

[3] = target: Luciferin 4-monooxygenase (Photinus pyralis) (UniProt P08659); assay: Primary firefly luciferase (FLuc) qHTS assay for identification of artifact compounds. (AID 1845220); note: nearly all actives have a fitted effect of over 60% in size
In short: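 Titrated compounds were incubated 15 min at RT, protected from light, with luciferin and ATP at 10 uM; reaction started with 10 nM FLuc, luminescence imaged at 5 min, and concentration-response fitted by Hill equation.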

[4] = tested on: Nanoluciferase (engineered Oplophorus gracilirostris luciferase); assay: Primary Nanoluciferase (NLuc) qHTS assay for identification of artifact compounds. (AID 1845222);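 note: NLuc secreted into diluted conditioned medium of S16 cells; series mostly up to about 54 µM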
In short: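 qHTS format, against NLuc in S16 cell-conditioned medium. Nano-Glo substrate 1:100 was added after 15 min at room temperature. Luminescence was taken after a further 5 min.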

[5] = Primary fluorescence-based thiol-reactive (MSTI) qHTS assay for identification of artifact compounds. (AID 1845221); note: nearly all actives have a fitted effect of over 65% in size; note: potency is the fitted concentration of half-maximal effect
In short: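 Compounds were incubated 1 h at room temperature in the dark with the MSTI probe (4 uM) in PBS pH 7.4, 2% DMSO. Signals were normalized between Acetyl-MSTI and MSTI.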

[6] = Primary redox qHTS assay for identification of artifact compounds. (AID 1845223)
In short: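 Redox-cycling detection via DTT (250 uM final) oxidation coupled to Amplex Red (25 uM)/HRP (250 mU/mL) in HBSS. 15 min preincubation plus 30 min after DTT, room temperature. Ex/Em 525/598 nm; 4-parameter Hill fit against DMSO and 10 uM DA3003.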

Chain of Glutathione peroxidase 1 (Homo sapiens) (P07203 whole entry, looked up): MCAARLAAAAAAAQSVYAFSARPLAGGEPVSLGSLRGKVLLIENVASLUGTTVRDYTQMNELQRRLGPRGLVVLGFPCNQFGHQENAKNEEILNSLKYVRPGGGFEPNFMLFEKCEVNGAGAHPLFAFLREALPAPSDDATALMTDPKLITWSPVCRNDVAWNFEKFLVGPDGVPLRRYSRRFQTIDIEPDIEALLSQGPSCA
Chain of Phospholipid hydroperoxide glutathione peroxidase GPX4 (Homo sapiens) (P36969 whole entry, looked up): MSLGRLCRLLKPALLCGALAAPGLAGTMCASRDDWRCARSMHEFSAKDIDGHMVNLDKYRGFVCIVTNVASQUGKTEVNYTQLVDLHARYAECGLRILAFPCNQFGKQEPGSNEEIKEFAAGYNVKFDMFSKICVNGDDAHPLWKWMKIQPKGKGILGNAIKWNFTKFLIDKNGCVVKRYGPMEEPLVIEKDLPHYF

| Compound | Potency [1] | Potency [2] | Potency [3] | Potency [4] | Potency [5] | Potency [6] |
| --- | --- | --- | --- | --- | --- | --- |
| C/C(=C\Cc1c(O)c(Cl)c(C)c(C=O)c1O)CC/C=C(\C)[C@H]1CC(=O)C(C)(C)O1 | inactive | inactive | inactive | inactive |  |  |
| COc1cc(CCC2=NN=C(NC(=O)c3ccc(N4C[C@@H](C)N[C@@H](C)C4)cc3)C2)cc(OC)c1 | inactive | inactive | inactive |  | inactive | inactive |
| Cc1cc(CS(=O)(=O)c2ccccc2)cc(OCc2ccc(CN3CCCC3CO)cc2)c1 (stereo not given) | inactive | inactive | inactive |  | inactive | inactive |
| CN1CC[C@@H](c2c(O)cc(O)c3c(=O)cc(-c4ccc(C(F)(F)F)cc4Cl)oc23)[C@@H]1CO | inactive | inactive | inactive | inactive |  |  |
| CC1(C)CCCC2(C)C1C(OC(=O)/C=C/C=C/C=O)C=C1COC(=O)C12O (stereo not given) | inactive | inactive | inactive |  | inactive | inactive |
| C/C=C(\C)[C@@H]1C(C)=C[C@@H]2[C@H]([C@@H]1/C=C/C=C/C(=O)O)[C@@H](C)CC[C@@H]2O | inactive | inactive | inactive | inactive |  |  |
| C#Cc1cccc(Nc2nc3cc(C(=O)O)ccc3c3cncnc23)c1 | inactive | inactive | inactive |  | inactive | inactive |
| CC(=O)OC[C@]12[C@H](OC(C)=O)C(=O)[C@@H]3[C@@H](O)[C@@]14O[C@@]3(C)COC(=O)c1cccnc1[C@@H](C)[C@H](C)C(=O)O[C@@H]([C@H](O)[C@@H]2OC(C)=O)[C@]4(C)O | inactive | inactive | inactive | inactive |  |  |
| CN(C)CCCn1cc(C2=C(c3c[nH]c4ccccc34)C(=O)NC2=O)c2ccccc21 | inactive | inactive | inactive |  | 0.423 µM (active) | inactive |
| CC(C)CC(=O)c1c(O)cc2c(c1O)C(CC(C)C)C1=C(O2)C(C)(C)C(=O)C(C)(C)C1=O (stereo not given) | inactive | inactive | inactive | inactive |  |  |
| c1ccc(-c2ccc(CNc3nc(-c4ccccn4)nnc3-c3ccccc3)cc2)cc1 | inactive | inactive | inactive |  | inactive | inactive |
| O=C1Nc2ccccc2-c2nc3ccccc3c(=O)n2-c2c(O)cccc21 | inactive | inactive | inactive | inactive |  |  |
| CCC/C=C/C=C/C1CC(O)C2(O)C(=O)OCC12 (stereo not given) | inactive | inactive | inactive | inactive |  |  |
| CC(C)(O)/C=C/C(=O)[C@](C)(O)[C@H]1[C@H](O)C[C@@]2(C)[C@@H]3CC=C4[C@@H](C[C@H](O[C@@H]5O[C@H](CO)[C@@H](O)[C@H](O)[C@H]5O)C(=O)C4(C)C)[C@]3(C)C(=O)C[C@]12C | inactive | inactive | inactive | inactive |  |  |
| CC(=O)OC1C(O)CC2(C)C(CCC3(C)C2CC=C2C4C5(CCC(CO[C@@H]6O[C@H](CO)[C@@H](O)[C@H](O)[C@H]6O)(OC5=O)C4(C)O)C(O)CC23C)C1(C)C (stereo not given in full) | inactive | inactive | inactive | inactive |  |  |
| O=S(=O)(Nc1cc(Cl)c(Oc2cnc3ccccc3c2)c(Cl)c1)c1ccc(Cl)cc1Cl | inactive | inactive | inactive |  | inactive | inactive |
| C=C1[C@@H](OC(C)=O)CC[C@@]2(C)[C@@H](OC(C)=O)[C@H](OC(C)=O)C3=C(C)C[C@H](OC(=O)C(C)CC)[C@@H]([C@@H](OC(C)=O)[C@H]12)C3(C)C (stereo not given in full) | inactive | inactive | inactive | inactive |  |  |
| CC(=O)OC1C(=O)C2C3OCC4=C3[C@@](C)(CC[C@@H]4O)CC[C@]2(C)[C@H]1C(C)C (stereo not given in full) | inactive | inactive | inactive | inactive |  |  |
| Cc1cn2cc(C(=O)N(C)CCO)cc(NC3CCOc4cccc(C)c43)c2n1 (stereo not given) | inactive | inactive | inactive | inactive |  |  |
| O=S(=O)(Nc1ccccc1N1CCCCC1)c1ccc(Cl)s1 | inactive | inactive | inactive | inactive |  | inactive |
| CC[C@@H](C)Nc1cc(C(=O)NC2CC3CCC(C2)N3c2ccc(C(=O)C3CC3)cn2)c(C)cc1C(N)=O (stereo not given in full) | 16.3 µM (active) | 5.7 µM (active) | inactive | inactive |  |  |
| CCN(CC)C(=O)C(c1ccccc1)N1CCN(c2ccc(NC(=O)c3ccccc3-c3cccnc3)cc2F)CC1 (stereo not given) | inactive | inactive | inactive | inactive |  | inactive |
| CNCCC(c1cccs1)c1ccc(O)c2ccccc12 (stereo not given) | inactive | inactive | inactive | inactive |  |  |
| C/C1=C/CCC2=CC(OC2=O)C(C)(C)/C=C/C1=O (stereo not given) | inactive | inactive | inactive | inactive |  | inactive |
| C/C=C/[C@@H]1C=C[C@@H]2C[C@H](C)CC[C@H]2[C@]1(C)/C(O)=C1/C(=O)[C@@H](CO)N(C)C1=O | inactive | inactive | inactive | inactive |  |  |
| C=C1C(=O)O[C@@H]2C[C@]3(C)[C@@H](CCC(C)O)[C@@H]3C[C@H]12 (stereo not given in full) | inactive | inactive | inactive | inactive |  | inactive |
| Fc1ccc(-c2nc(-c3c(F)cccc3F)[nH]c2-c2ccncc2)cc1 | inactive | inactive | inactive | inactive |  | inactive |
| O=C(NCCN1CCN(c2cccc3ccc(O)cc23)CC1)c1ccc(F)cc1 | inactive | inactive | inactive | inactive |  | inactive |
| Cc1[nH]c2ccccc2c1CCNCc1ccc(/C=C/C(=O)NO)cc1 | inactive | inactive | inactive | inactive |  | inactive |
